Experimental data reported in PubChem BioAssay (NCATS).
Inconclusive results are not listed. A call without a number means that no potency is given here. Calls of active or inactive are those of the source. Calls come from the whole dose curve; as a rule, active = well fitted cell-killing curve with a large enough effect; inconclusive = small, poorly fitted or top-dose-only effect; inactive = flat fitted curve, though single readings scatter.

experiment: Cell Viability - LYMP2-018 (AID 985); details: LYMP2-018 lymphoblastoid cells, viability (qHTS); series mostly up to 92.2 µM;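 note: compound exposure lasted 24 hr at 37 °C; nearly all actives have a fitted effect of over 50% in size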
Excerpt: NIH Chemical Genomics Center [NCGC]
NIH Molecular Libraries Screening Centers Network [MLSCN]
National Institutes of Environmental Health Sciences [NIEHS]
National Toxicology Program [NTP]
We have developed a 1536-well cell-based assay for quantitative high throughput screening (qHTS) against a number of cell lines to determine in vitro cytotoxicity of small molecules. This particular assay uses a human lymphoblastoid cell line (LYMP2-018) purchased from Coriell Institute for Medical Research.
NCGC Assay Protocol Summary:
The CellTiter-Glo luminescent cell viability assay (Promega) is a homogeneous method to measure the number of viable cells in culture. The end point readout of this assay is based on quantitation of intracellular ATP, an indicator of metabolic activity, using the luciferase reaction. Luciferase catalyzes the oxidation of beetle Luciferin to oxyluciferin and light in the presence of ATP. The luminescent signal is proportional to amount of ATP present.
Using the CellTiter-Glo luminescent cell viability assay, the amount of cellular ATP was measured in the lymphoblastoid cell line with complete culture medium following compound treatment for 24 hours. The assay was performed in opaque white Kalypsys 1536-well plates. In the screen, tetraoctylammonium bromide was used as positive control. Library compounds were measured for their ability to cause acute toxicity in the cell line, as reflected by a decrease in intracellular ATP levels, in a concentration-dependent manner. […] AC50 values were determined from concentration-response data modeled with the standard Hill equation.
qHTS protocol for CellTiter Glo lymphoblastoid cellular assay
[Step] [Parameter] [Value] [Description]
1. Reagent; 5 uL; 2500 lymphoblastoid cells/well
2. Time; 5 hr; 37 C incubation
4. Controls; 23 nL; Tetraoctylammonium bromide 6.4pM to 92 uM
5. Time; 24 hr; 37 C incubation
6. Reagent; 5 uL; CellTiter Glo reagent
7. Time; 30 min; Room Temperature
8. Detection; Luminescence; Viewlux plate reader
Keywords: cell viability, cytotoxicity, lymphoblastoid cell line, luminescence, NTPHTS, NTPHTS_NCGC, NIEHS, DSSTox, MLSMR, MLSCN, NIH Roadmap, qHTS, NCGC
Potency is the fitted concentration of half-maximal effect.

Compound	Potency
CC1=C(/C=C/C(C)=C/C=C/C(C)=C\C=O)C(C)(C)CCC1	50.1 µM (active)
CCC(C)=O	inactive
Cc1ccc2ncccc2c1	inactive
COC(=O)CC#N	inactive
Cc1cc(C)c(N)cc1C	inactive
CCCCC=O	inactive
Cc1cscn1	inactive
CCCCCCC(=O)O	inactive
Nc1cc(Cl)c(N)c(Cl)c1	inactive
O=[N+]([O-])c1ccc2nc[nH]c2c1	inactive
OC(CCl)CCl	inactive
C=Cc1ccc(C=C)cc1	inactive
C[C@@H]1CC2(OC3C[C@@]4(C)C5=CC[C@H]6C(C)(C)C(O[C@@H]7OC[C@@H](O)[C@H](O)[C@H]7O)CC[C@@]67C[C@@]57CC[C@]4(C)C31)OC(O)C1(C)OC21 (stereo not given in full)	inactive
Cc1ccc2c(c1[N+](=O)[O-])C(=O)c1ccccc1C2=O	inactive
CC(C)CO	inactive
c1ccc2n[nH]nc2c1	inactive
CCC(C)O (stereo not given)	inactive
Cc1cc(C)cc(O)c1	inactive
C=C(C)C(N)=O	inactive
CC(=O)C1(C)CC2=C(CCCC2(C)C)CC1C (stereo not given)	inactive

Compound	Potency
CCc1ccccc1	inactive
Cc1c(N)cccc1[N+](=O)[O-]	inactive
CCOc1cccc(N)c1	inactive
Cc1cc(C2(c3cc(C)c(O)cc3C)OS(=O)(=O)c3ccccc32)c(C)cc1O	inactive
Cc1cc(C(=O)O)ccc1[N+](=O)[O-]	inactive
ClCCl	inactive
CCCCC(CC)COCC1CO1 (stereo not given)	inactive
Cc1ccc(Cl)cc1N	inactive
CCC(=O)/C=C/C1C(C)=CCCC1(C)C (stereo not given)	inactive
COc1cccc(N)c1	inactive
CC(N)CN (stereo not given)	inactive
CC(C)=CCC/C(C)=C/C=O	inactive
C=Cc1ccccn1	inactive
C=CC(=O)OCCCC	inactive
CC(=O)Nc1cccc(N)c1	inactive
O=[N+]([O-])c1ccccc1CCO	inactive
O=C(O)c1cccc([N+](=O)[O-])c1	inactive
CC(C)(C)OCC1CO1 (stereo not given)	inactive
O=C1CCC(=O)O1	inactive
NC(=O)c1ccccc1[N+](=O)[O-]	inactive
